biological target: NPSR1; experiment: pooled miR-30 sensor sort-seq; sequence = guide strand; settings: shRNA
Further: reference of the scale not given here.

Sequence	sensor-assay potency score (higher = more potent)
TTGGACAGTGTCCTCTTCCCAA	-1.13
TTTGCCTTTGAGATGAGTCCTC	0.0754
TACCCTTCCAGTTCTCTCGTTG	0.107
TTCTTCTTTCTCCTCCATGTGG	-0.829
TTAAAGGAGTAGTAGAAGGAAC	-1.01

biological target: NR3C1; experiment: as above; settings: shRNA

Sequence	sensor-assay potency score (higher = more potent)
TTCATCTATCAACAGGTCTGAT	-0.68
TTGAGCGTAGTCATGATCCTCC	0.514
TTGACAAAACCAGATCTCCATT	-1.1
TGACTTATTATTGACAACGAAG	-1.46
TAGAAAAAACTGTTCGACCAGG	-0.371
TTCAGGTTCAATAACCTCCAAC	-0.915
TAGGGTTTTATAGAAGTCCATC	-1.08
TTCACCTACAGCTACAGTCAGG	-1.07
TTTTCTTCGAATTTTATCGATG	-1.06
TTGAAGAAAACTTTACAGCTTC	0.56
TTACATTGGTCGTACATGCAGG	-0.108
TAGAATATTGACACACTTGAAT	-0.527
